Assay results reported in PubChem BioAssay.
Values joined by “and” are separate entries in the source; they are usually repeats but may differ in a detail not shown here. Equal entries are not always repeated. Unmarked numbers belong to inactive results. Active and inactive are the calls of the source. Cut-off read from the data, not from the text of the source, unless noted: active = inhibition above about 28%; inactive = the rest.

What was measured:
[1] = StAR promoter reporter inhibitors, counter-screen for LRH-1 inverse agonist project, cell-based, luminescence, high throughput (AID 651611); details: StAR promoter luciferase reporter counterscreen, at 3.6 µM, stronger effect = higher value
[2] = target: Nuclear receptor subfamily 5 group A member 2 (Homo sapiens) (UniProt O00482); test: LRH-1 (NR5A2) inverse agonists, retest, confirmation, cell-based, luminescence (AID 651613; in the data active = inhibition above about 42%;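 note: HEK293T cells co-transfected with LRH-1 and StAR promoter luciferase reporter; 0% = vehicle wells and 100% = parental cells lacking receptor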); details: cell-based LRH-1 luciferase reporter, inverse agonism; at 3.6 µM; stronger effect = higher value
[3] = target: Steroidogenic factor 1 (Homo sapiens) (UniProt Q13285); test: SF1 (NR5A1) inverse agonists, counter-screen for LRH-1 inverse agonist project, cell-based, luminescence, high throughput (AID 651614; in the data active = inhibition above about 44%;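 note: cells cotransfected with StAR promoter reporter and SF1 expression vector; 0% = vehicle on cells with receptor and 100% = vehicle on cells lacking receptor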); details: cell-based SF1 luciferase reporter, at 3.6 µM, stronger effect = higher value
[4] = VP16 transactivation reporter inhibitors, counter-screen for LRH-1 inverse agonist project, cell-based, luminescence, high throughput (AID 651615; in the data active = inhibition above about 33%); details: Gal4-VP16 luciferase reporter cells, at 3.6 µM, stronger effect = higher value

Chain of Nuclear receptor subfamily 5 group A member 2 (Homo sapiens) (O00482 whole entry, looked up): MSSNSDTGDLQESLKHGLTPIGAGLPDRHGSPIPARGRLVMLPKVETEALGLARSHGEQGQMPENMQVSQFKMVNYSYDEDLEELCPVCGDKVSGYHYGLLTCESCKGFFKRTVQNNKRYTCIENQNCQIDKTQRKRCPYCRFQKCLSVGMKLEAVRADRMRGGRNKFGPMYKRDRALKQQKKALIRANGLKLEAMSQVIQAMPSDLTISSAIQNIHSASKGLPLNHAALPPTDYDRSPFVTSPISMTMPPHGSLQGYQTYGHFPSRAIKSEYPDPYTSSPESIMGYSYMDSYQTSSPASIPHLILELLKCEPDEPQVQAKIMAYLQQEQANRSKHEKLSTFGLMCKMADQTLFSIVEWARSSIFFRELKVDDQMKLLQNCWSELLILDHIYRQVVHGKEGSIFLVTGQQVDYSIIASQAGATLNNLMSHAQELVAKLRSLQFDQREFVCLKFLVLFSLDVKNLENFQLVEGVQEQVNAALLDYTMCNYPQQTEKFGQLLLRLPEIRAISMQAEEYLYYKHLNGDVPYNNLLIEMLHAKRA
Chain of Steroidogenic factor 1 (Homo sapiens) (Q13285 whole entry, looked up, the tested form may be a part): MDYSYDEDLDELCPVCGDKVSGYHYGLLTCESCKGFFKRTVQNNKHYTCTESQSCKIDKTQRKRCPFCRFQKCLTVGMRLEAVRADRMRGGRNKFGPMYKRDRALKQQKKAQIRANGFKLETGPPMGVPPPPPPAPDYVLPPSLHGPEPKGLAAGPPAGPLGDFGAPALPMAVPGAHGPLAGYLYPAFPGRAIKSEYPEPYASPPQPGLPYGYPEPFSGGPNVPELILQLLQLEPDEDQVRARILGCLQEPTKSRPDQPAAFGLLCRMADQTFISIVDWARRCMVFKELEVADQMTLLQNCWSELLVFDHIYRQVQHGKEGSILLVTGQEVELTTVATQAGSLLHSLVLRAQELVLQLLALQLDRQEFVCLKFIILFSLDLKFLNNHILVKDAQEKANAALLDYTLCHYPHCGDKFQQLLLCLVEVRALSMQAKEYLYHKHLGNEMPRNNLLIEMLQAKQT

Row | SMILES | inhibition [1] | inhibition [2] | inhibition [3] | inhibition [4]
1 | COc1ccccc1Nc1nc(NCCCCO)nc(N2CCCC2)n1 | 10.5% | 30.2% | 38.3% | 5.34%
2 | Cc1ccc(CNC(=O)COc2ccc(C(=O)c3ccc(F)cc3)cc2)cc1 | 17.6% | 51% (active) | 35.8% | -11.9%
3 | O=C1CCc2cc(OCCCCc3nnnn3C3CCCCC3)ccc2N1 | 12.9% | 54% (active) | 49.8% (active) | 9.24%
4 | CC(=O)Nc1ccc(NC(=O)CSc2ccc(-c3ccc(-n4ccnc4)cc3)nn2)cc1 | 9.71% | 52% (active) | 53% (active) | -5.42%
5 | O=C(Cn1cnc2c(nnn2-c2ccccc2)c1=O)NCC1CCCO1 (stereo not drawn) | -2.93% | 16.6% | -2.18% | 7.48%
6 | CCn1c(CN2CCN(c3ccc(Cl)cc3)CC2)nc2ccccc21 | 2.05% | 46% (active) | 36.1% | 7.76%
7 | O=c1[nH]c(Nc2ccc3c(c2)OCCO3)nnc1Cc1ccccc1 | 0.14% | 59.5% (active) | 37.8% | -12.8%
8 | Cc1c(NC(=O)c2cc(-c3cccs3)nc3ccccc23)c(=O)n(-c2ccccc2)n1C | 47% (active) | 33.5% | 18% | 2.7%
9 | COc1ccccc1Oc1nnnn1-c1ccc(C(N)=O)cc1 | 15.4% | 48% (active) | 51.8% (active) | -9.03%
10 | Cc1c(OCC(=O)NCCCN2CCOCC2)ccc2c(-c3ccccc3)cc(=O)oc12 | 2.78% | 37.8% | 36.5% | 5.76%
11 | COc1cc([N+](=O)[O-])ccc1NC(=O)C[n+]1ccccc1 | 15.1% | 58.8% (active) | 55.6% (active) | 3.98%
12 | CNC(=S)N/N=C/c1cn(Cc2ccc(C)cc2)c2ccccc12 | 2.35% | 46.9% (active) | 46.8% (active) | 1.56%
13 | O=C(CCl)Nc1cccn2ncnc12 | 33.1% (active) | 49.3% (active) | 54.6% (active) | -31.4%
14 | COc1cc(OC)cc(-c2oc3cccnc3c2C#CCCO)c1 | 2.16% | 60.8% (active) | 54.2% (active) | -0.7%
15 | CCCCCCCCN1C(=O)[C@H](CC(=O)NCC23CC4CC(CC(C4)C2)C3)C[C@@]2(C(=O)OCC)CCCC=C12 | 22.3% | 24.8% | 17.4% | 14.6%
16 | O=C(c1ccc(Oc2ccc([N+](=O)[O-])cc2Cl)cc1)N1CCCC1 | 6.61% | 46.2% (active) | 58.9% (active) | 4.32%
17 | CS(=O)(=O)c1ccc(Cl)c(NC(=O)Nc2ccccc2)c1 | -6.75% | 25.1% | 17.5% | -2.94%
18 | O=[N+]([O-])c1ccc(/C=N/Nc2ccnc3cc(Cl)ccc23)o1 | -10.6% | 44% (active) | 40% | -10.5%
19 | COc1ccc(NC(=O)/C(Cl)=C(/Cl)S(=O)Cc2ccc(Cl)cc2)cn1 (stereo not drawn) | 58% (active) | 91.7% (active) | 84.6% (active) | 89.5% (active)
20 | CCOC(=O)C(C)Oc1cccc2c(=O)n(CC(=O)Nc3ccc(OCC)cc3)ccc12 (stereo not drawn) | 4.74% | 60.1% (active) | 58.8% (active) | -11.2%
21 | CCOc1ccc(NC(=O)CSc2nc3ccccc3c(=O)n2CCCC(=O)NCC2CCCO2)cc1 (stereo not drawn) | 1.46% | 41.9% (active) | 40.1% | -6.22%
22 | CCn1c2ccccc2c2cc(/C=N/n3cn[nH]c3=S)ccc21 | 4.27% | 28.1% | 34.3% | -3.24%
23 | CC(C)N1CCc2c(sc(NC(=O)c3ccc([N+](=O)[O-])o3)c2C(N)=O)C1 | 37.6% (active) | 55.4% (active) | 56.4% (active) | -8.36%
24 | Cc1onc(-c2ccccc2)c1C(=O)O/N=C(\N)c1ccc([N+](=O)[O-])o1 | 11.5% | 64.5% (active) | 61.9% (active) | -9.42%
25 | CC(=O)Nc1ccc(NC(=O)COC(=O)c2c(C)nn(-c3ccccc3)c2C)cc1 | 10.2% | 51.6% (active) | 50.9% (active) | -22.5%
26 | O=C(C(Cl)c1ccccc1)N1CCCC1 (stereo not drawn) | 7.29% | 51.5% (active) | 44.9% (active) | -16.8%

Row | SMILES | inhibition [1] | inhibition [2] | inhibition [3] | inhibition [4]
27 | COc1cccc2c1C1COC3C4CC(C(=O)O)C(C(C2)N13)N4C (stereo not drawn) | 29.8% (active) | 45.4% (active) | 72.3% (active) | -10.2%
28 | COCCn1c(SCC(=O)Nc2ccc(C(N)=O)cc2)nc2c([nH]c3ccccc32)c1=O | 24.6% | 64.9% (active) | 61.7% (active) | -64%
29 | COc1ccc(C(=O)OCC(=O)Nc2ccc(N3CCOCC3)cc2)cc1OC | 10.1% | 52.8% (active) | 51.7% (active) | -1.85%
30 | COc1cccc(-c2cc(NC=O)c3ncc(-c4ccc(C(C)=O)cc4)n3c2)c1 | 45.1% (active) | 65.2% (active) | 60.1% (active) | -11.4%
31 | COc1cc(NCCCCCCN)c2ncccc2c1OC | 22.3% | 49% (active) | 43.6% (active) | -3%
32 | C[n+]1c2cc(N)ccc2cc2ccc(N)cc21 | 34.8% (active) and 28.5% (active) | 109% (active) and 105% (active) | 79.5% (active) and 66.7% (active) | 95.3% (active) and 92.1% (active)
33 | CCOC(=O)CCCc1ccc(/C(C)=N/NC(N)=S)cc1 | 21.6% | 62.4% (active) | 68.6% (active) | 26.4%
34 | CCN(CC)c1nc(-c2ccccn2)nc(-c2ccccc2)c1C#N | 11.5% | 53.4% (active) | 55.7% (active) | 13.6%
35 | CCn1c2ccccc2c2cc(C3C(C#N)=C(N)Oc4n[nH]c(COC)c43)ccc21 (stereo not drawn) | 44.9% (active) | 50.8% (active) | 51.7% (active) | 14.3%
36 | Cc1ccc(-n2nnnc2-c2ccccc2Br)cc1 | 7.41% | 57.2% (active) | 52% (active) | 4.92%
37 | CC12CCC(=O)N1c1c(sc3nc(N4CCOCC4)c4c(c13)CCCC4)C(=O)N2 (stereo not drawn) | 11.1% | 63.7% (active) | 53.7% (active) | -1.67%
38 | Cc1cc(-n2c(C)cc(C(=O)CSc3ncnc4ccccc34)c2C)no1 | 8.06% | 67.2% (active) | 61.3% (active) | 36.9% (active)
39 | CC(=O)Nc1ccc(N=c2cc([N+](=O)[O-])cc(Cl)n2O)cc1 | 14.3% | 59.6% (active) | 57.8% (active) | -3.98%
40 | Cc1ccc(NC(=O)COC(=O)c2cc(=O)c3ccccc3o2)c(Br)c1 | 7.74% | 50.4% (active) | 51.1% (active) | 2.1%
41 | CCOc1ccc(Br)cc1C1=NN(C(C)=O)C(c2ccc([N+](=O)[O-])s2)O1 (stereo not drawn) | 17.9% | 66.8% (active) | 63.2% (active) | -1.66%
42 | CCOC(=O)c1cc(-c2ccncc2)nc2c1c(C)nn2-c1ccccn1 | 14.2% | 44.6% (active) | 48% (active) | 13.1%
43 | COc1cc2cc(C(=O)NC(C)c3cccc4ccccc34)c(N)nc2cc1OC (stereo not drawn) | 34.5% (active) | 43.9% (active) | 59.1% (active) | 23.9%
44 | COc1ccc(CCNC(=O)CSc2nc3[nH]c(=O)cc(O)c3s2)cc1 | 17.6% | 60.7% (active) | 51.7% (active) | -3.78%
45 | O=C(CSc1nnnn1C1CCCC1)Nc1ccc2c(c1)OCCO2 | -0.49% | 44.7% (active) | 42.3% | -30.9%
46 | O=C(Nc1ccc2oc(-c3cccnc3)nc2c1)c1ccc([N+](=O)[O-])o1 | 8.01% | 58.1% (active) | 62.5% (active) | -5.53%
47 | COc1ccc(NC(=O)COc2cccc3c2CCN(C)C3=O)c(OC)c1 | 20.5% | 65.9% (active) | 61.6% (active) | -23.8%
48 | CCOc1ccc(CCNC(=O)COC(=O)c2nc3nc(C)cc(C)n3n2)cc1OCC | 9.65% | 48.8% (active) | 38.2% | -0.98%
49 | O=C(CCl)Nc1cccc2ncccc12 | 55.6% (active) | 61.7% (active) | 60.9% (active) | -58.5%
50 | Cc1cc(OCC(=O)Nc2nccs2)c2c(C)c(C)c(=O)oc2c1 | 42% (active) | 74.5% (active) | 66.2% (active) | -127%
51 | CCOc1ccc(CCNC(=O)COC(=O)CCC(=O)c2cccs2)cc1OCC | -0.72% | 45.3% (active) | 51% (active) | -6.57%
52 | COc1ccc(-c2cc3ccccc3oc2=O)cc1NC(=O)c1ccc([N+](=O)[O-])o1 | -51.4% | 16% | 22.5% | -68.2%
